# From PubChem BioAssay
# NSD2 inh: NSD2 (human) methyltransferase inhibition; O96028; NSD2 peptide methylation, AlphaScreen, 120 min; inhibition, % at 12.5 µM; hit rate 0.54% among 310,000; in the data active means inhibition above about 50%
# PfHsp90 set2: inhibits growth of yeast expressing Plasmodium falciparum Hsp90 | inhibition, % at 9.4 µM | hit rate 0.32% among 310,000 | S. cerevisiae expressing PfHsp90, BacTiter-Glo ATP, 48 h; yeast lacking PDR1 and PDR3 efflux regulators;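 active means every replicate shows inhibition above about 80%, whatever the replicate mean, limit read from the data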;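 further: 0% = DMSO neutral controls and 100% = 20 µM radicicol positive controls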
# ARNT-TACC3 inh: disruptors of human ARNT/TACC3 interaction; inhibition, % at 9.99 µM; AlphaScreen His-ARNT PAS-B/GST-TACC3 binding, luminescence; TACC3 fragment carries E629A point mutation; hit rate 0.66% among 390,000; Q9Y6A5;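 active means mean inhibition of replicates at least 50% and at least half of replicates each reaching 50%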;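 further: 0% = complete ARNT plus TACC3 wells and 100% = ARNT alone without TACC3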
# SIRT5 block: sirtuin-5 (human) deacylase inhibition; inhibition, % at 15 µM; hit rate 1.1% among 330,000; AID 652115; Purified SirT5, succinyl-peptide AMC, trypsin-coupled fluorescence; Q9NXA8; in the data active means inhibition above about 15%
# Casp6 inh: blocks human caspase-6 cleavage activity. purified caspase-6, Z-VEID-R110 cleavage fluorescence. hit rate 0.53% among 350,000. inhibition, % at 12.5 µM. AID 686996. P55212;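 active means mean inhibition across replicates at least about 35%, with every replicate also reaching that limit, limit read from the data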;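 further: 0% = median of neutral control wells and 100% = no fluorescence left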
# Target sequence (P55212 24-179 limits assumed): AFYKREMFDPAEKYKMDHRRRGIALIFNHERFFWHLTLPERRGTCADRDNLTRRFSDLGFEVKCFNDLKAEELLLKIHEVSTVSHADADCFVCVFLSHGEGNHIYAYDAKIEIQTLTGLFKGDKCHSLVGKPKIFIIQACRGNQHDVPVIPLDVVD
# Target sequence (P55212 194-293 limits assumed): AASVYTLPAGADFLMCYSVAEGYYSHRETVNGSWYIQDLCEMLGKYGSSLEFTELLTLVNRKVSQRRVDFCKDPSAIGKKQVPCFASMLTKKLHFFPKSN
# AlphaScreen art: counter-screen for NSD2 inhibitors: AlphaScreen artifacts | AC35, µM (titrated, usually from 10 µM), for the others: at the highest dose activity change, negative = signal loss | AlphaScreen artifact counterscreen, preloaded methylated H4 peptide | AID 1053174 | hit rate 9.4% among 1,500 | shares compounds with NSD2 inh; call rule not given here
# * = called active by the depositor; . = no result given. Hits are enriched below; roughly 2.1% of the tested compounds scored in any of these assays.
SMILES,NSD2 inh,PfHsp90 set2,ARNT-TACC3 inh,SIRT5 block,Casp6 inh,AlphaScreen art
CC(Oc1ccc(Cl)cc1Cl)C(=O)NC(Cc1ccccc1)C(=O)O (stereo unspecified),52.6*,-7.0,-7.9,-1.4,-0.7,2.3%
CCN(CC)C(=O)C1CCCN(Cc2ccc(OC)c(C)c2C)C1 (stereo unspecified),52.8*,.,1.9,-6.2,0.0,-5.0%
CCCCC[C@H](O)/C=C/[C@@H]1[C@@H](C/C=C\CCCC(=O)OC)[C@@H](O)C[C@H]1O,.,-15.6,-19.2,.,.,.
Cn1cc2ccc(N)cc2n1,87.5*,-3.2,13.5,0.0,0.2,0.5%
Cc1cc(C)cc(-c2nnc(SCC(=O)Nc3cc(C)on3)o2)c1,-2.1,-9.5,38.6,3.3,1.9,.
COc1ccc(S(=O)(=O)N(C)C[C@@H]2Oc3ccc(NC(=O)Nc4c(C)noc4C)cc3C(=O)N([C@@H](C)CO)C[C@@H]2C)cc1,.,.,-6.7,-4.9,1.0,.
Cc1ccc(C(=O)NC(=S)NNC(=O)c2ccccc2O)cc1,50.2*,16.3,2.2,-0.5,.,-7.2%
COCCNc1nc(-c2ccccc2)nc2ccccc12,50.8*,-13.5,8.8,1.8,-0.6,-3.2%
COc1ccccc1N1CCN(C2CCN(C(=O)c3cccc(F)c3)CC2)CC1,59.0*,-1.4,-4.0,-4.0,-5.1,-2.1%
Cc1ccc(N2CN=c3s/c(=C\c4ccccn4)c(=O)n3C2)cc1,59.4*,-3.1,-15.2,.,.,-8.5%
COc1cccc(/C=C2\N=C(SC)SC2=O)c1OC,98.7*,21.1,-6.7,.,.,0.7%
Cc1cc(NC(=O)CC(C)C)c(=O)n(Cc2c(F)cccc2Cl)c1,0.9,2.8,8.2,1.4,1.7,.
CCN(CC)C(=O)CSc1nc2ccccc2c(=O)n1CCC(=O)NCc1ccc(F)cc1,121.0*,-10.3,-9.6,.,.,-0.2%
C[C@H](CO)N1C[C@H](C)[C@@H](CN(C)S(=O)(=O)c2ccccc2)Oc2cc(-c3cccc(F)c3)ccc2S1(=O)=O,.,.,8.5,6.7,-1.2,.
Cc1ccc(NC(=O)c2cc([N+](=O)[O-])ccc2NCc2cccnc2)cc1Cl,127.3*,.,4.2,.,.,-6.6%
C[C@@H]1CN([C@H](C)CO)C(=O)Cc2cc(NC(=O)CCC(F)(F)F)ccc2O[C@H]1CN(C)Cc1ccc(C(=O)Nc2ccccc2N)cc1,.,.,.,.,-1.0,.
CCOC(=O)Nc1cc(C(=O)OC)ccc1C,119.4*,6.6,7.5,-3.0,-0.5,5.2%
COc1ccc(C)cc1NCc1ccc(OC)c(C)c1OC,79.5*,-7.8,-3.6,-4.0,2.1,-18.7%
CO[C@@H]1CN(C)C(=O)c2cc(NC(=O)Nc3ccccc3Cl)ccc2OC[C@@H](C)N(S(=O)(=O)CC(F)(F)F)C[C@H]1C,.,.,1.7,.,.,.
COC(=O)c1ccc(/C=N/N2CCN(Cc3ccccc3)CC2)cc1,51.6*,29.7,12.4,.,.,-6.3%
CO[C@H]1CN(C)C(=O)c2ccc(NS(=O)(=O)CC(F)(F)F)cc2OC[C@H](C)N(CC2CCCCC2)C[C@@H]1C,.,.,.,12.8,5.6,.
CC(C)(C)/C=N/NC(=O)CNC(=O)c1ccc2c(c1)OCCO2,50.4*,1.8,-3.4,-3.7,7.3,-3.8%
COc1ccccc1-c1ccc2c(c1)O[C@H](CN(C)S(=O)(=O)c1ccccc1)[C@@H](C)CN([C@H](C)CO)S2(=O)=O,.,.,16.4,14.8,-0.8,.
N=C1SCC(=O)N1c1ncc(Cc2cccc(Cl)c2)s1,80.0*,-48.7,-2.6,-3.4,-6.0,-0.6%
CCS(=O)(=O)N1CC2(C1)[C@@H](c1ccccc1)[C@@H](CO)N2C(=O)C1CC1,.,.,.,1.0,0.0,.
SMILES,NSD2 inh,PfHsp90 set2,ARNT-TACC3 inh,SIRT5 block,Casp6 inh,AlphaScreen art
Cc1csc(=Nc2ccccc2)n1CCCN1CCCC1=O,4.3,-20.9,1.3,11.9,.,.
CC1=C(C(=O)N(C)C)CC(CC(=O)NC2CC2)C(=O)N1CCC1=CCCCC1 (stereo unspecified),.,.,.,4.2,-0.4,.
CCN(CC)c1ccc(/C=N/NC(=O)OC)c(O)c1,5.9,-7.8,3.2,.,.,.
Cc1c(C(=O)c2no[n+]([O-])c2C(=O)c2cnn(C)c2C)cnn1C,66.4*,6.7,-8.6,.,.,-3.7%
Cc1cccc(C)c1NC(=S)N(CCCN1CCN(C)CC1)Cc1cccs1,74.7*,13.5,-4.8,0.4,.,-6.9%
C[C@H](CO)N1C[C@H](C)[C@H](CN(C)CC2CC2)Oc2cc(C3=CCCC3)ccc2S1(=O)=O,.,.,3.9,2.3,-8.9,.
CCCN1C[C@@H](C)[C@H](OC)CN(C)C(=O)c2cc(NC(=O)C3CC3)ccc2OC[C@@H]1C,.,.,-6.9,-0.9,-3.0,.
CC(=O)c1ccc(-n2c(-c3cc(-c4ccco4)[nH]n3)n[nH]c2=S)cc1,58.8*,9.7,2.7,.,.,-5.5%
